Test results as given in PubChem BioAssay AID435019 (Southern Research Specialized Biocontainment Screening …, 2010).
Hit rate of the full screen: of about 2,300 compounds, about 1,200 (52%) were called active. How the calls were made is not given here. So high a share suggests a set chosen from earlier hits. The list shows a part of the results. Entries with a potency or affinity are not part of this list.

assay: mammalian cell cytotoxicity, dose response, cytotoxicity control for M. tuberculosis inhibitor project (AID 435019); conditions: cytotoxicity counter-screen; series mostly up to 40 µM; viability: at the top concentration;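 further: 0% = background wells and 100% = vehicle-treated cells; lower values mean fewer viable cells so more cytotoxicity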

Structure (SMILES)	viability
Cc1noc(C)c1COc1ccc(C(=O)OCC(=O)NC23CC4CC(CC(C4)C2)C3)cc1	92% (inactive)
O=Cc1ccc(-c2ccc(Cl)cc2Cl)[nH]1	89.3% (inactive)
O=C(N[C@H]1CCC(=O)N(CCSc2ccc(Br)cc2)CC1)OCc1ccccc1	81.7% (inactive)
CN(C(=O)COC(=O)c1sc2ccccc2c1Cl)C1CCCCC1	102% (inactive)
N#CCCN(C(=O)COC(=O)CCc1c[nH]c2ccccc12)c1ccc(F)cc1	98.1% (inactive)
COc1ccc(OC)c(C(=O)NC(CC(N)=O)c2ccc(NCc3ccc(F)c(F)c3)c([N+](=O)[O-])c2)c1 (centres undefined)	91.3% (inactive)
O=[N+]([O-])c1cn(-c2nc(-c3ccco3)cc(C(F)(F)F)n2)cn1	92.9% (inactive)
CC(C)(O)C#Cc1ccc(C(=O)Nc2ccc3c(c2)OCO3)s1	98.5% (inactive)
CC1(C)OC(=O)C(=Cc2ccc[nH]2)C(=O)O1	93.5% (inactive)
Cc1ccccc1Cn1cc(NC(=O)c2noc(C(C)C)c2[N+](=O)[O-])cn1	99.4% (inactive)
Cc1ccc(C2=NCCn3c2c2ccccc2[n+]3[O-])cc1	95.3% (inactive)
O=S(=O)(c1ccc(Oc2ccc3oc4ccccc4c3c2)nc1)N1CCCC1	90.8% (inactive)
O=c1[nH][nH]c(-c2ccccc2O)c1C(C[N+](=O)[O-])c1cccc(Cl)c1 (centres undefined)	94.3% (inactive)
Cc1ccc(NCCC(=O)c2ccc(Br)cc2)cc1	93.9% (inactive)
Cc1ccc(C(=O)n2c(N)nc3ccccc32)cc1	87% (inactive)
COc1ccc(N/C=C/c2nc(SC)nnc2C)cc1	92.8% (inactive)
O=C(c1cc([N+](=O)[O-])ccc1N1CCOCC1)N1CCN(S(=O)(=O)c2cc(Cl)ccc2Cl)CC1	88.9% (inactive)
COc1ccc(N2CCN(C(=O)c3cc4c(C)nc5ccccc5c4o3)CC2)cc1	88.9% (inactive)
CC(=O)c1ccc(NC(=O)c2cc(CC(C)C)on2)cc1	96.5% (inactive)
CN(CC(=O)Nc1ccc(OC(F)(F)F)cc1)C(=O)/C=C/c1cc2c(cc1[N+](=O)[O-])OCO2	85.5% (inactive)
CCOC(=O)CSc1nc(N)c(C(=O)Nc2ccc(N(C)C)cc2)s1	94.7% (inactive)
CCOc1ccc(NC(=O)N(C2CCCCC2)C(C)c2ccncc2)cc1 (centres undefined)	92.1% (inactive)
CCCc1ccc(OCc2ccccc2)c2c(=O)cc(C(=O)OCC)oc12	99.7% (inactive)

Structure (SMILES)	viability
O=C(Nc1cccnc1Cl)c1cc(-c2ccco2)on1	98.9% (inactive)
Cc1cc(C)n(-c2ccc(C(=O)Oc3ccc4c(c3)OCO4)cc2)n1	101% (inactive)
COc1ccc(-c2nsc3c(N4CCCCC4C)ncnc23)cc1 (centres undefined)	88.7% (inactive)
Cc1ccc(N/C=C2\C(=O)C3(C)CCC2C3(C)C)cc1C (centres undefined)	99.7% (inactive)
COc1ccccc1OC(=O)c1ccc(S(=O)(=O)N(C)C)cc1	98.2% (inactive)
O=C(CCC(=O)OCc1ccc(C(=O)Oc2ccc(Cl)cc2)cc1)Nc1ccccc1	86.8% (inactive)
CSc1ccc(CNC(=O)c2ccc(NC(=O)C3=CSCCO3)cc2)cc1	87.8% (inactive)
CCC1(c2ccccc2)NC(=O)N(CC(=O)Nc2ccc(S(=O)(=O)NC3=NCCCCC3)cc2)C1=O (centres undefined)	104% (inactive)
CC(=O)/C(=N\Nc1ccc(C)cc1)N1CCOCC1	86.2% (inactive)
O=[N+]([O-])c1ccc(CN2CCN(c3ccc(Cl)cc3)CC2)o1	100% (inactive)
CCOC(=O)C1CCN(CC(O)COc2ccc(C(C)(C)CC)cc2)CC1 (centres undefined)	89.2% (inactive)
C[N+](C)(CCCCCC[N+](C)(C)CCCN1C(=O)c2cccc3cccc(c23)C1=O)CCCN1C(=O)c2cccc3cccc(c23)C1=O	96.7% (inactive)
O=C(c1ccccc1)c1nn(-c2ccc(Cl)cc2)cc1C(=O)c1cc2ccccc2oc1=O	82.4% (inactive)
COc1c[nH]n(C2CCCCC2)c(=O)c1=O	81.8% (inactive)
CCOc1ncccc1C(=O)OCC(=O)N1CCc2ccccc21	99.6% (inactive)
CS(=O)(=O)c1ccc([C@@H](O)[C@@H](CF)NC(=O)C(Cl)Cl)cc1	81.2% (inactive)
O=C(O)Cc1c[nH]c2ccc(O)cc12	97.3% (inactive)
Cc1ccc(-c2cn3cccnc3n2)cc1NC(=O)c1ccc(Br)o1	96.1% (inactive)
O=C(CSC1=NC(=O)C(c2ccccc2)C(=O)N1)Nc1ccccc1Cl (centres undefined)	101% (inactive)
O=C(Nc1nc2nc(-c3ccccc3)cc(=O)n2[nH]1)c1ccccc1	93.5% (inactive)
CCOC(=O)CSc1ccc(C(=O)Nc2ccc(OC)cc2)cn1	90.3% (inactive)
O=C1N=C(N2CCC(Cc3ccccc3)CC2)S/C1=C/c1cn[nH]c1-c1ccccc1	91% (inactive)
C=CCSc1n[nH]c(-c2ccc(OCCCC)cc2)n1	84.6% (inactive)

Structure (SMILES)	viability
Cc1ccc2nc(SCC(=O)Nc3ccc4c(c3)CCC4)[nH]c2c1	88.9% (inactive)
CCOC(=O)c1c(C)[nH]c(N=Nc2ccc(OC)cc2)c1C	86.4% (inactive)
O=C(CSCc1ccc([N+](=O)[O-])cc1)N/N=C/c1ccncc1	95.2% (inactive)
CCOC(=O)COc1ccc(S(=O)(=O)NCCC2=CCCCC2)cc1	94.7% (inactive)
O=c1oc2ccccc2c2c1nc(C(F)(F)F)n2-c1ccccc1	97.6% (inactive)
CCOC(=O)c1cn[nH]c1N	98.8% (inactive)
CCCCc1ccc(NC(=S)N2CCN(c3ncccn3)CC2)cc1	101% (inactive)
CCCCCCC(=O)N/N=C/c1ccc(Br)cc1	101% (inactive)
C/C(=N/NC(=O)c1ccccn1)c1c[nH]c2ccccc12	99.1% (inactive)
CC(=O)/C(=C\Nc1ccc(OCc2ccccc2)cc1)c1ccccc1	87% (inactive)
CC/C(C)=N/NC(=S)NCc1ccco1	86.3% (inactive)
CC(C)OC(=O)c1ccc(COC(=O)c2cnccn2)cc1	91.4% (inactive)
O=C(OCC(=O)N1CCC(c2ccccc2)=N1)c1ccc(Cl)s1	88% (inactive)
Cc1ccc(C(=O)O/N=C(\N)c2ccc(Br)cc2)cc1C	92.7% (inactive)
COC(=O)c1ccc(COC(=O)CCc2nc(-c3ccccc3)c(-c3ccccc3)o2)cc1	92.4% (inactive)
Cc1cc(=O)oc2cc(OC(=O)C3CCN(C(=O)c4ccc(F)cc4)CC3)ccc12	93% (inactive)
Cc1ccc(C(=O)N2N=C(CC(C)C)CC2(O)C(F)(F)F)o1 (centres undefined)	97.2% (inactive)
Nc1ccc2c(c1)Cc1ccccc1-2	89.1% (inactive)
CCCC(=O)Nc1sc2c(c1C#N)CCCCC2	88.5% (inactive)
CCOC(=O)CSc1nnc(-c2c[nH]c3ccccc23)o1	96.3% (inactive)
CCOC(=O)Cn1c(C)c(Br)c(=O)c2cccc(C)c21	103% (inactive)
Cc1ccc(/C=C2\SC(N3CCCC3)=NC2=O)cc1	86.4% (inactive)
CN(C)C/C=C/C(=O)Nc1cccc(-c2c[nH]c3ncnc(Oc4ccc(NC(=O)CC(=O)Nc5ccc(F)cc5)cc4F)c23)c1	88.1% (inactive)
